{"source": "the supplement of paper PMC3334620", "note": "The full ranking holds about 33,000 sequences; the median of “E-score (-0.5 to 0.5)” is about -0.056, and the highest 2% start at about 0.38. The list comes from a sample in which the highest values are over-represented; it also holds similar and randomly drawn sequences."}
{"molecular_target": "Stb4 (UniProt P50104)", "sequence (P50104 whole entry, the tested form may be a part)": "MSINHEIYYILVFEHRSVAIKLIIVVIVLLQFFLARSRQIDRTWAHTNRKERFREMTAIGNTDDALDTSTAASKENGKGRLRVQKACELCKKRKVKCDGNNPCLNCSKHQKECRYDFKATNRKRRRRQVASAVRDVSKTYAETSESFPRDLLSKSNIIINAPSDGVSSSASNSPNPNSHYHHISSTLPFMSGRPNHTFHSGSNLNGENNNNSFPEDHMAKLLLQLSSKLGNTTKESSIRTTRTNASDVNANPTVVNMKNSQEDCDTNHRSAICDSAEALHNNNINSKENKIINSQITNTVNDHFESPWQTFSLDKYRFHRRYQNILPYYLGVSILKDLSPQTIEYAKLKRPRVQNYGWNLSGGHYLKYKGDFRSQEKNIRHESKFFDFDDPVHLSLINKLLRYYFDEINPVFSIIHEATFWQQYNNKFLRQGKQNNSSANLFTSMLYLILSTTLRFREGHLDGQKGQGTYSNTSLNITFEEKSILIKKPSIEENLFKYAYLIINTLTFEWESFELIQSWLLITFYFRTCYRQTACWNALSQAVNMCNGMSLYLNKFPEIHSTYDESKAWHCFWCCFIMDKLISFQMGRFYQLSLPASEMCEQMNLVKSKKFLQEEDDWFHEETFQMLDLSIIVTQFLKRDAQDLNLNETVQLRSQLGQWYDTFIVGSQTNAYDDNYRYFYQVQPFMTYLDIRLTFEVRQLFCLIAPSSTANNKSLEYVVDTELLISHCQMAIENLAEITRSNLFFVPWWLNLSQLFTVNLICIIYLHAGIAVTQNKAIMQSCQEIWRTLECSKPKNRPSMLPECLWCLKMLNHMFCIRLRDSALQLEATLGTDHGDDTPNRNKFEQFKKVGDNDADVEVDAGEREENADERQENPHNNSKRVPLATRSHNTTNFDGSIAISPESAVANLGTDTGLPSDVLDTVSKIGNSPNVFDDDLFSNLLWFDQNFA", "test": "PBM E-score (8-mer binding enrichment) (E-score (-0.5 to 0.5)); higher = stronger / more preferred TF binding", "conditions": "protein concentration: 200 nM; construct: GST-DNA-binding domain", "method_in_brief": "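Using PURExpress in vitro transcription/translation, GST-tagged yeast transcription factors were made in full-length or DNA-binding-domain form. These were applied at about 100-200 nM to double-stranded universal all-10-mer Agilent arrays, and bound protein was detected with fluorescent anti-GST. Scans were normalised with masliner before the Universal PBM Analysis Suite assigned E-scores to ungapped eight-base words pooled with their reverse complements.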"}
{"sequence": "ATCGGAGA", "PBM E-score": 0.272}
{"sequence": "CCCGTCGG", "PBM E-score": 0.386}
{"sequence": "AGGAACGA", "PBM E-score": 0.0238}
{"sequence": "CAGGATAG", "PBM E-score": -0.0723}
{"sequence": "GAGGTTCA", "PBM E-score": 0.012}
{"sequence": "CATCGGGA", "PBM E-score": 0.331}
{"sequence": "ACATAATA", "PBM E-score": -0.153}
{"sequence": "CTTCCGGC", "PBM E-score": 0.392}
{"sequence": "AAACCATA", "PBM E-score": -0.0199}
{"sequence": "ATGGTCGC", "PBM E-score": -0.0565}
{"sequence": "GCCCGGTA", "PBM E-score": 0.263}
{"sequence": "CTACTGAC", "PBM E-score": -0.0845}
{"sequence": "CACCCAGG", "PBM E-score": -0.115}
{"sequence": "AGATCCCT", "PBM E-score": -0.226}
{"sequence": "ATGCCCAG", "PBM E-score": 0.0828}
{"sequence": "GCTCATCC", "PBM E-score": 0.127}
{"sequence": "CCGAGCCC", "PBM E-score": 0.444}
{"sequence": "GTGCCAAA", "PBM E-score": -0.0603}
{"sequence": "CCGAGTTC", "PBM E-score": 0.396}
{"sequence": "AAGCTTGC", "PBM E-score": -0.209}
{"sequence": "ACTCCGAT", "PBM E-score": 0.242}
{"sequence": "GCTCGGGA", "PBM E-score": 0.464}
{"sequence": "AGCGTAGG", "PBM E-score": -0.0217}
{"sequence": "CAGATCCA", "PBM E-score": 0.0283}
{"sequence": "GTATCGGA", "PBM E-score": 0.39}
{"sequence": "GCTGCCGA", "PBM E-score": 0.378}
{"sequence": "GGAAGTGA", "PBM E-score": 0.245}
{"sequence": "ATTCCGCA", "PBM E-score": 0.169}
{"sequence": "AGTCAGCC", "PBM E-score": -0.161}
{"sequence": "AATACTGG", "PBM E-score": -0.159}
{"sequence": "CGCGGGAG", "PBM E-score": 0.172}
{"sequence": "CACCCGAG", "PBM E-score": 0.448}
{"sequence": "CTTTCGAC", "PBM E-score": -0.172}
{"sequence": "CACAACCC", "PBM E-score": -0.0519}
{"sequence": "ACGAATTC", "PBM E-score": -0.192}
{"sequence": "CGATCCTA", "PBM E-score": -0.0737}
{"sequence": "CGACCCTA", "PBM E-score": 0.0884}
{"sequence": "CCGAGTCA", "PBM E-score": 0.381}
{"sequence": "AGCTGCAA", "PBM E-score": -0.0718}
{"sequence": "TCCGTTAA", "PBM E-score": 0.259}
{"sequence": "ACCGGAAC", "PBM E-score": 0.419}
{"sequence": "GTCTGCTA", "PBM E-score": -0.0233}
{"sequence": "ATCGAACC", "PBM E-score": 0.089}
{"sequence": "CGTTCCAA", "PBM E-score": -0.0817}
{"sequence": "CAGAACTA", "PBM E-score": -0.0215}
{"sequence": "GTGAAAGA", "PBM E-score": 0.0652}
{"sequence": "ACGGAACA", "PBM E-score": 0.326}
{"sequence": "AGTTTAGG", "PBM E-score": -0.238}
{"sequence": "GACCGGAA", "PBM E-score": 0.316}
{"sequence": "AGTCGGGA", "PBM E-score": 0.362}
{"sequence": "AACTTGGC", "PBM E-score": -0.109}
{"sequence": "CACCGAAA", "PBM E-score": 0.201}
{"sequence": "ACGGAAGA", "PBM E-score": 0.349}
{"sequence": "GTAGCCTA", "PBM E-score": -0.382}
{"sequence": "CGCCGAAC", "PBM E-score": 0.366}
{"sequence": "CAGTTCGA", "PBM E-score": -0.262}
{"sequence": "CACCATGG", "PBM E-score": -0.29}
{"sequence": "CTCGGACC", "PBM E-score": 0.412}
{"sequence": "CGAGTGAC", "PBM E-score": -0.0128}
{"sequence": "ACAGGTGG", "PBM E-score": -0.226}
{"sequence": "CACCCGGC", "PBM E-score": 0.277}
{"sequence": "CCCTCTAA", "PBM E-score": -0.182}
{"sequence": "GACCTGGA", "PBM E-score": -0.196}
{"sequence": "GATTGAGA", "PBM E-score": -0.0336}
{"sequence": "GATCCCAC", "PBM E-score": -0.00608}
{"sequence": "CGGAACTC", "PBM E-score": 0.401}
{"sequence": "AGTTCCGA", "PBM E-score": 0.474}
{"sequence": "AGTGCCGC", "PBM E-score": 0.123}
{"sequence": "ACAGCATC", "PBM E-score": -0.102}
{"sequence": "AACCATGT", "PBM E-score": 0.0503}
{"sequence": "GTGTCGTA", "PBM E-score": -0.0741}
{"sequence": "AGAAGTGC", "PBM E-score": -0.122}
{"sequence": "GTTTCCCA", "PBM E-score": -0.0576}
{"sequence": "CTTCCCGA", "PBM E-score": 0.438}
{"sequence": "AGGTGGGG", "PBM E-score": -0.0596}
{"sequence": "CTCCGGAA", "PBM E-score": 0.391}
{"sequence": "GTCCGAAA", "PBM E-score": 0.337}
{"sequence": "CCGAAGTA", "PBM E-score": 0.418}
{"sequence": "CACCCGGG", "PBM E-score": 0.323}
{"sequence": "ATATCCTC", "PBM E-score": -0.03}
{"sequence": "ATGCGGGG", "PBM E-score": 0.0133}
{"sequence": "CTTCCGAA", "PBM E-score": 0.479}
{"sequence": "ACGAAAAG", "PBM E-score": -0.23}
{"sequence": "AGAGGGCA", "PBM E-score": -0.289}
{"sequence": "ACCGGAGG", "PBM E-score": 0.228}
{"sequence": "TCACATCA", "PBM E-score": -0.0958}
{"sequence": "CGCACCAC", "PBM E-score": -0.0216}
{"sequence": "TAGGATAA", "PBM E-score": -0.0915}
{"sequence": "GTTCCGTA", "PBM E-score": 0.314}
{"sequence": "GTTCCGGA", "PBM E-score": 0.435}
{"sequence": "AGTATCCC", "PBM E-score": -0.0361}
{"sequence": "CCGAACAG", "PBM E-score": 0.4}
{"sequence": "AGGCCTCG", "PBM E-score": 0.221}
{"sequence": "GTAGTCAC", "PBM E-score": -0.16}
{"sequence": "TTACGGAA", "PBM E-score": 0.365}
{"sequence": "AGGACTGA", "PBM E-score": -0.0328}
{"sequence": "CCGCAAGA", "PBM E-score": 0.151}
{"sequence": "ATCGGAAG", "PBM E-score": 0.433}
{"sequence": "ACGAGATA", "PBM E-score": -0.184}
{"sequence": "ATCGGGTA", "PBM E-score": 0.419}
{"sequence": "ATTATGGA", "PBM E-score": -0.154}
{"sequence": "CCCATTCA", "PBM E-score": -0.0249}
{"sequence": "GTTGGAAA", "PBM E-score": 0.0285}
{"sequence": "ACACCGGG", "PBM E-score": 0.213}
{"sequence": "GATTAGCA", "PBM E-score": -0.177}
{"sequence": "TTGGCAAA", "PBM E-score": -0.183}
{"sequence": "AATCCCGA", "PBM E-score": 0.431}
{"sequence": "AAAAGGGC", "PBM E-score": -0.141}
{"sequence": "GTTCGGAA", "PBM E-score": 0.474}
{"sequence": "GAGGAGGC", "PBM E-score": -0.196}
{"sequence": "ACGACCCG", "PBM E-score": 0.251}
{"sequence": "ACTCGGAG", "PBM E-score": 0.362}
{"sequence": "AAATGGGG", "PBM E-score": -0.344}
{"sequence": "CAGGAAAG", "PBM E-score": -0.2}
{"sequence": "ACCGGACA", "PBM E-score": 0.128}
{"sequence": "CATCCTAA", "PBM E-score": -0.079}
{"sequence": "AGGGTAAA", "PBM E-score": 0.0281}
{"sequence": "AATTCAAC", "PBM E-score": 0.015}
{"sequence": "CAGAGGGC", "PBM E-score": -0.151}
{"sequence": "ATCATCCG", "PBM E-score": 0.414}
{"sequence": "GAGCCGAA", "PBM E-score": 0.423}
{"sequence": "ACCCCGAT", "PBM E-score": 0.266}
{"sequence": "ACGAAGAA", "PBM E-score": -0.0766}
{"sequence": "CCAACTTA", "PBM E-score": -0.00182}
{"sequence": "GCCTCGGA", "PBM E-score": 0.444}
{"sequence": "ACCCGAGT", "PBM E-score": 0.423}
{"sequence": "ACGTTTTC", "PBM E-score": 0.0722}
{"sequence": "CGCCCGGA", "PBM E-score": 0.328}
{"sequence": "CGCCACAA", "PBM E-score": -0.0226}
{"sequence": "AGAGAACT", "PBM E-score": -0.114}
{"sequence": "ATGCGAAT", "PBM E-score": 0.0493}
{"sequence": "ATTAGCCA", "PBM E-score": -0.26}
{"sequence": "GTAAGACA", "PBM E-score": -0.166}
{"sequence": "CCTTCTTA", "PBM E-score": -0.143}
{"sequence": "GGGAAGAA", "PBM E-score": 0.0883}
{"sequence": "CCCTTACA", "PBM E-score": -0.0902}
{"sequence": "GCGGTGCA", "PBM E-score": -0.283}
{"sequence": "ATCAACAC", "PBM E-score": -0.101}
{"sequence": "CACATCCG", "PBM E-score": 0.425}
{"sequence": "CCCGAGAC", "PBM E-score": 0.412}
{"sequence": "ACCCGGGT", "PBM E-score": 0.41}
{"sequence": "TATCCGCA", "PBM E-score": 0.408}
{"sequence": "ATTTCCTG", "PBM E-score": -0.0528}
{"sequence": "TCCCGGCA", "PBM E-score": 0.298}
{"sequence": "CTCGGGCC", "PBM E-score": 0.343}
{"sequence": "CCACCCGA", "PBM E-score": 0.379}
{"sequence": "ACGAGAGC", "PBM E-score": -0.151}
{"sequence": "AGCATCAA", "PBM E-score": -0.15}
{"sequence": "CTCGGAAC", "PBM E-score": 0.485}
{"sequence": "AGGATCGA", "PBM E-score": 0.00545}
{"sequence": "CAAGCCGA", "PBM E-score": 0.297}
{"sequence": "GACTCGGA", "PBM E-score": 0.451}
{"sequence": "AACCGATG", "PBM E-score": 0.222}
{"sequence": "CCAGATAC", "PBM E-score": -0.122}
{"sequence": "ATTCGGGG", "PBM E-score": 0.34}
{"sequence": "CCCGCAAC", "PBM E-score": 0.228}
{"sequence": "AAACTCGG", "PBM E-score": 0.419}
{"sequence": "CAATCCGA", "PBM E-score": 0.403}
{"sequence": "ACGTCGGA", "PBM E-score": 0.389}
{"sequence": "GATAGCGA", "PBM E-score": -0.0238}
{"sequence": "CCAGTTGC", "PBM E-score": -0.0304}
{"sequence": "CTCAGATC", "PBM E-score": -0.103}
{"sequence": "CTACCCGA", "PBM E-score": 0.464}
{"sequence": "GAACCACC", "PBM E-score": 0.218}
{"sequence": "AACTCCGT", "PBM E-score": 0.206}
{"sequence": "ACGAGCTA", "PBM E-score": -0.221}
{"sequence": "AATACCAT", "PBM E-score": -0.115}
{"sequence": "ACGAATAC", "PBM E-score": -0.0867}
{"sequence": "GCTCCCAA", "PBM E-score": -0.272}
{"sequence": "GACCGCTA", "PBM E-score": 0.0181}
{"sequence": "AAACTCGC", "PBM E-score": -0.0551}
{"sequence": "CTCGGCCA", "PBM E-score": 0.251}
{"sequence": "GTTTCGAA", "PBM E-score": -0.145}
